Hits are enriched below; roughly 3.8% of the tested compounds scored in any of these assays.
A549 viability – A549 cytotoxicity, counter-screen for Nrf2 inhibitors; A549 ARE-Fluc cells, CellTiter-Fluor viability, 18-24 h; Potency, µM (top dose mostly 46 µM), for the others: at the highest dose activity change, negative = cytotoxicity, usual class: inhibitors; 390,000 tested, 0.16% active; AID 504648; further: on the % scale 0 is the no-effect control and ±100 the full control effect
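A549 ARE-Fluc cells in 5% FBS OPTI-MEM, 5000 cells/well, rested 2 h then exposed to compounds in concentration-response for 18-24 h at 37 °C. Viability by CellTiter-Fluor fluorescence (Ex 405/Em 525) after 30 min; luciferase luminescence (BugLite, 15 min, RT) read afterwards.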
TGFb SMAD3 inh – inhibitors of TGF-b signaling | Potency, µM (series often up to 46.1 µM), without a hit: at the top dose activity, negative = inhibition, actives largely listed as inhibitors | 410,000 tested, 1.2% active | HepG2 CAGA-GFP TGF-b/SMAD3 reporter, GFP fluorescence, 18 h; TGF-beta stimulated, 500 pg/mL final | AID 588855; further: on the % scale 0 is the no-effect control and ±100 the full control effect; nearly all actives have a fitted effect of over 65% in size
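HEPG2 CAGA-GFP reporter cells (1000/well, DMEM with 1% FBS) received compounds, then recombinant TGF-beta at 500 pg/mL final for 18 hours at 37 degrees C. Per-cell GFP summed per well was normalised to unstimulated and stimulated DMSO controls before curve fitting.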
ATXN2 expr inh – inhibitors of ATXN2 expression | 360,000 tested, 0.72% active | HEK-293 ATXN2-luciferase reporter, luminescence, 24 h | Potency, µM (doses to about 57 µM), for the others: at the top dose activity change, negative = inhibition, hits mostly inhibitors | AID 1745845; further: on the % scale 0 is the no-effect control and ±100 the full control effect; nearly all actives have a fitted effect of over 55% in size
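qHTS (up to 57 uM final) was run with 24 h compound exposure of reporter cells at 37 °C. Each well was multiplexed: SteadyGlo luminescence measured ATXN2-luciferase expression after a fluorogenic Gly-Phe-AFC viability readout (25 uM final).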
S2 tox – reduces viability in counter-screen for ATXN expression inhibitors | S2 cells (HEK-293 line with an ATXN2-luciferase reporter) viability, CellTiter-Fluor protease fluorescence, 24 h | Potency, µM (highest dose often 56.7 µM), usual class: cytotoxic | 400,000 tested, 0.49% active; further: nearly all actives have a fitted effect of over 40% in size
HepG2 viability – kills HepG2 cells in TGF-b inhibitor counter-screen. HepG2 CAGA-GFP viability, ATP luminescence, 18 h. Potency, µM (top dose mostly 46.1 µM), without a hit: at the top dose activity change, negative = cytotoxicity, hits mostly cytotoxic. 410,000 tested, 0.76% active
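CellTiter-Glo luminescence gave cytotoxicity after 18 hours at 37 degrees C. The cells were HepG2 CAGA-GFP in 1% FBS DMEM, stimulated with 500 pg/mL TGF-beta after compound addition. %Activity was normalised to no-cell wells (complete cell-killing) and DMSO (no toxicity), and curves were fitted and classified.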
Nrf2 inh – inhibitors of Nrf2 signaling. 360,000 tested, 2.1% active. Potency, µM (titrated, usually from 46 µM), for inactives: at the top dose activity change, negative = inhibition, most hits filed as inhibitors. A549 ARE-Fluc reporter, luciferase luminescence, 18-24 h; further: on the % scale 0 is the no-effect control and ±100 the full control effect; nearly all actives have a fitted effect of over 60% in size
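Nrf2 function is reported as luminescence of an ARE-controlled luciferase in A549 cells. Compounds were tested at several concentrations, and a CellTiter-Fluor read on the same wells flagged cytotoxicity.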
Starred values were filed as active, the others as inactive; i = inactive; ? = inconclusive; nt = no result given; ! = a repeat was not active; [ ] = remark or other dose. The call rests on the fitted dose curve; in most records, active means well fitted curve in the direction sought with a large enough effect; inconclusive means small, poorly fitted or top-dose-only effect, or another doubt; inactive means no such curve, though single readings can be large; an effect the other way counts as inactive or inconclusive. Potency means the concentration at half of the fitted maximal effect.

SMILES	A549 viability	TGFb SMAD3 inh	ATXN2 expr inh	S2 tox	HepG2 viability	Nrf2 inh
N#Cc1ccc(OCC(=O)NNC(=S)NC2CCCCC2)cc1	0%	-15%	-14%	i	-16%	-27%
COc1cc(C(=O)OCCCN2CCOCC2)ccc1O	0%	7%	-13%[11.3 µM]	i	3%	-1%
COc1ccc(OC)c(C2=NS(=O)(=O)N(C)C(C(=O)Nc3ccc(F)cc3F)=C2)c1	?	?	-14%	i	-14%	15µM*!
CCCC(=O)NC(c1ccc(N(C)C)cc1)c1ccc2cccnc2c1O (stereo unspecified)	-8%	2.5µM*	?	i	-52%	?
CCN(CC)CCNC(=O)c1ccc2c(c1NCCO)C(=O)c1ccccc1C2=O	?	1.3µM*	nt	7.9µM*	1µM*	3.3µM*
NC(N)=Nc1ccc(/C=C2\C=Cc3ccccc32)cc1	nt	16µM*	nt	nt	-106%	nt
CCCOc1ccc(/C=N/NC(=O)CN(c2ccc(OCC)cc2)S(C)(=O)=O)cc1	4%	?	0%	i	-30%	-6%
Cc1ccccc1OCCOC(=O)c1cc(S(=O)(=O)N2CCCCC2)ccc1N1CCOCC1	-6%	?	-11%	?	7%	16µM*
CCOC(=O)c1cnc2ccc(OCC)cc2c1Nc1ccc(OCc2ccccc2Cl)cc1	-16%	-18%	-10%	i	-25%	21µM*
C#CCOCCOCCOCCNc1nc(N2CCN(C(=O)CCCCCCCCCCNC(=O)[C@H](CCCCN)n3cc(C[C@@H](C)CC)nn3)CC2)nc(N2CCN(C(=O)CCCCCCCCCCNC(=O)[C@H](CCCCN)n3cc(C[C@@H](C)CC)nn3)CC2)n1	?	?	22µM*	13µM*	10µM*	?
COc1ccc(CCCC(=O)N/N=C/c2cccc(OC)c2O)cc1C	8%	?	13µM*	i	-15%	3%
Cc1cnc(CNC(=O)c2c3n(c(C)cc2=O)-c2ccccc2SC(c2ccsc2)C3)cn1 (stereo unspecified)	nt	nt	nt	i	nt	nt
COc1cc(/C=C2\SC(=O)N(Cc3ccc(Cl)cc3)C2=O)cc([N+](=O)[O-])c1O	15µM*	2%	-21%[11.3 µM]	?	4%	15µM*
O=C(NC1CCCCC1)C(c1ccccc1)N(C(=O)c1csnn1)C1CCCC1 (stereo unspecified)	-3%	11%	-2%	i	2%	-3%
O=C(CSc1nnc(Cc2ccccc2)o1)N1CCc2ccccc21	8%	?	-8%	i	6%	nt
COC(=O)c1c(NC(=O)CN2CCC3(O)CCCCC3C2c2ccc(F)cc2)sc(C)c1C (stereo unspecified)	-15%	3%	3%	i	-7%	?
CC(=O)Nc1cccc(C(=O)/C=C/c2ccc(C)cc2)c1	-1%	?	-5%	?	13µM*	-21%
O=C(Cc1c[nH]c2ccccc12)Nc1ccc(N2CCOCC2)cc1	4%	-1%	12%	i	4%	8%
COc1ccccc1-c1nnc(Sc2nc([N+](=O)[O-])nn2C)o1	?	-4%	10µM*	nt	2%	?
CCCS(=O)(=O)NC(=O)C1(C)CCCN(C(=O)c2ccc(C#N)cc2)C1 (stereo unspecified)	nt	-4%	14%	i	4%	nt
CCOC(=O)c1ccc2ncc(C(=O)OCC)c(Nc3ccc(N4CCOCC4)cc3)c2c1	-16%	?	22µM*	?	-32%	-6%
O=C(NCCCN1CCCCC1)c1ccc(CS(=O)c2ccc(F)cc2)o1 (stereo unspecified)	0%	1%	2%	i	9%	1%
CN(Cc1ccccc1)C(=O)C1CCC(CNS(=O)(=O)c2cccc3cccnc23)CC1 (stereo unspecified)	1%	?	nt	?	-51%	16µM*
CCc1cc(CNC(=O)C2CCC(=O)N(Cc3ccccc3F)C2)on1 (stereo unspecified)	nt	8%	nt	i	8%	nt
Cc1ccc(S(=O)(=O)N2[C@@H](c3ccccc3)C(C(=O)O)=CC[C@H]2c2ccc3c(c2)OCO3)cc1	-10%	7%	-7%	i	1%	-16%
SMILES	A549 viability	TGFb SMAD3 inh	ATXN2 expr inh	S2 tox	HepG2 viability	Nrf2 inh
COc1ccc(SCC(CC(C)C)N2CCN(CCc3ccccc3)CCC2=O)cc1 (stereo unspecified)	-14%	?	nt	nt	0%	-25%
Cn1c(=NC(=O)c2ccco2)sc2ccccc21	-11%	-18%	1%	i	1%	?
O=C(Oc1ccc(/C=N/Nc2ccccc2)cc1)c1ccccc1	-4%	4%	0%	i	-3%	?
C/C(Cl)=C\Cn1c(O)c(N=NC(N)=S)c2cc(Br)ccc21	-5%	?	?	?	-65%	-2%
COCCN(Cc1ccc(OC)cc1)c1c(C)nc2ccc(C(=O)Nc3ccc(NC(C)=O)cc3)cn12	nt	-4%	8%	?	-17%	nt
COc1ccc(CN2CCNC(=O)C2CC(=O)NCc2csc(C)n2)c(F)c1 (stereo unspecified)	4%	6%	3%	i	1%	2%
O=C1CCCC2=C1C1(CCCC1)N=C(Nc1nc3ccccc3n1Cc1ccccc1)N2	-6%	nt	nt	nt	nt	16µM*
C=CCNC(=S)Nc1ccc(Br)cc1F	0%	?	nt	nt	-18%	23µM*
Cc1ccc(CNC(=O)c2ccc(CSCc3cccc(C)c3)o2)cc1	17%	?	-21%	i	-8%	nt
C#CCOCCOCCOCCNc1nc(N2CCN(C(=O)CCCCCCCCCCNC(=O)[C@H]([C@@H](C)CC)n3cc(CCCCN=C(N)N)nn3)CC2)nc(N2CCN(C(=O)CCCCCCCCCCNC(=O)[C@@H]([C@H](C)O)n3cc(C)nn3)CC2)n1	?	?	-1%	?	-61%	23µM*
Cc1ccc(NS(=O)(=O)c2ccc(NC(=O)CN(c3cc([N+](=O)[O-])ccc3C)S(C)(=O)=O)cc2)c(C)c1	?	?	?	?	-23%	9.2µM*
O=C(N/N=C/c1ccc(OC(=O)c2ccccc2Cl)cc1)c1cc(O)cc(O)c1	1%	11%	-13%	i	0%	6.5µM*
CC1(C)CCC(C)(C)c2cc(NC(=O)c3ccc(C(=O)O)cc3)ccc21	nt	nt	-19%	i	nt	nt
CCn1cc([N+](=O)[O-])c(C(=O)N2N=C(c3cccc4ccccc34)CC2c2ccccc2O)n1 (stereo unspecified)	?	13µM*	?	?	-55%	?
O=C(NNC(=S)Nc1cccc(Cl)c1)c1ccccc1OC(F)F	-6%	13µM*	?	i	4.5µM*	21µM*
COc1cc(/C=C2\SC(=S)N(CCC(=O)Nc3ccccc3)C2=O)cc(OC)c1OC	-4%	23%	-8%	i	16%	-12%
Cc1ccc(NC(=O)CSCC(=O)N2CCN(Cc3ccc4c(c3)OCO4)CC2)cc1	-8%	8%	-2%	?	4%	-6%
CCOc1ccc(CCN2C(=O)C(=O)N([C@@H](CC(C)C)CN3CCC[C@@H]3CN3C(=O)C(=O)NC[C@@H]3Cc3ccccc3)C[C@@H]2CC(C)C)cc1	-24%	10µM*	?	nt	-37%	?

Source: PubChem BioAssay
